About 480 (0.16%) of roughly 300,000 compounds were called active. The list is a sample of the results. Results with a measured potency or affinity are listed apart. A number with no mark means an inactive call.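 Rule for the calls: active = inhibition over 29.93%, a cutoff 3 SD above the screen mean, later confirmed by dose response; inconclusive = inhibition over 29.93% but no dose response follow-up; inactive = inhibition at most 29.93% or unconfirmed.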

The assay can be described thus: inhibitors of PhoP regulon expression, primary screen, Salmonella Typhimurium, GFP reporter (AID 1863).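 Note: 0% = low Mg2+ inducing control and 100% = high Mg2+ repressing control.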 The settings on record: S. Typhimurium PhoP-regulated promoter GFP reporter, 4 h; at 50 µM; stronger effect = higher value.
One may read the inhibition as the drop in the measured response relative to a control, in per cent. For the molecule `Cn1nc(-c2ccc(Cl)cc2)nc2c(=O)n(C)c(=O)nc1-2`, the inhibition is 20.5%.

As for `Cn1c(=O)c(-c2ccccc2)nc2ccccc21`, the inhibition was -3.46%.

Turning to `COc1ccccc1NCC(O)Cn1c2ccccc2c2ccccc21` (stereo unspecified), the inhibition is -3.61%.

As to `COc1ccc(CCNCC(O)Cn2c3ccccc3c3ccccc32)cc1OC` (stereo unspecified), the inhibition is -4.43%.

For `COc1ccc(NC(=O)C2=NN(C3CCS(=O)(=O)C3)C(=O)CC2)cn1` (stereo unspecified), the inhibition was 3.89%.

For `O=C(CSc1oc(-c2cccs2)nc1S(=O)(=O)c1ccc(F)cc1)NCC1CCCO1` (stereo unspecified), the inhibition was -4.95%.

Take `CSC[C@H](NC(=O)Cc1c(C)c2cc3c(C)c(C)oc3cc2oc1=O)C(=O)N[C@@H](Cc1ccccc1)C(=O)O`: the inhibition is 5.06%.

`Cc1ccc(C(=O)CC(=O)c2ccccc2)cc1`: the inhibition is 6.5%.

`Cc1ccc(C(=O)Nc2ccccc2Sc2ccccc2)cc1`: the inhibition is -6.94%.

On to `COc1cccc(NC(=O)CCC2CCN(C(=O)c3sccc3C)CC2)c1`, for which the inhibition was -6.68%.

Consider `O=C(CCNC(=O)c1ccc([N+](=O)[O-])cc1)NCCc1ccc(Cl)cc1`, for which the inhibition is 8.36%.

`COCCCn1c(=O)c2sccc2n2c(CCCC(=O)N(C)Cc3ccco3)nnc12`: the inhibition is -1.76%.

Regarding `Cn1ccnc1SCC(=O)NC1CC1`, the inhibition is 6.54%.

Consider `Cc1cc(Nc2cccc(F)c2)nc(NCc2ccccc2)n1`, for which the inhibition is 4.66%.

Take `Cc1cc(Nc2ccccc2)nc(NCc2ccccc2)n1`: the inhibition was 19.9%.

With `Cc1[nH]c(=O)[nH]c(=O)c1S(=O)(=O)Nc1ccc(Cl)c([N+](=O)[O-])c1`, the inhibition was 5.49%.

As to `O=S1(=O)NC(=NCCc2ccccn2)c2ccccc21`, the inhibition is 10.3%.

`O=Cc1ccc2ccc3cccnc3c2n1`: the inhibition is -0.13%.

For the molecule `CCOC(=O)c1ccc2c(c1)NC(=O)C(N1CCN(c3ccc(OC)cc3)CC1)S2` (stereo unspecified), the inhibition is 8.89%.

For `COc1ccc(N(C(=O)c2ccncc2)S(=O)(=O)c2cccs2)cc1`, the inhibition was 8.99%.

Turning to `Cc1ccccc1-n1c(SCC(=O)c2cc(C)n(C)c2C)nnc1-c1ccncc1`, the inhibition was -15.5%.

For `O=C(N/N=C/c1ccc[nH]1)c1cccc([N+](=O)[O-])c1`, the inhibition was 2.02%.

`O=C(N/N=C/c1ccc[nH]1)c1ccc([N+](=O)[O-])cc1`: the inhibition is 5.92%.

On to `Cn1c(CCCOc2ccc(Cl)cc2Cl)nnc1SCC(=O)Nc1ccc(F)c(Cl)c1`, for which the inhibition is -2.33%.

On to `CCC(=O)c1ccc(OCC(=O)OCC(=O)c2cc(C)n(CC3CCCO3)c2C)cc1` (stereo unspecified), for which the inhibition was -5.94%.

With `CCOC(=O)N1CCN(S(=O)(=O)c2ccc(C(=O)N(CCN(C)C)c3nc4ccc(Cl)cc4s3)cc2)CC1`, the inhibition was 14%.

Regarding `CCOc1c(Cl)cc(CNCc2ccncc2)cc1OC`, the inhibition is 2.05%.

With `O=C(Nc1ncccc1O)C1CCN(S(=O)(=O)c2ccc3ccccc3c2)CC1`, the inhibition was -9.16%.

As to `CCCCCn1c2c(c(=N)c3ccccc31)CCC2`, the inhibition is 12.1%.

Regarding `CCOC(=O)Cn1c2c(c(=N)c3ccccc31)CCC2`, the inhibition is 3.57%.

Regarding `CCCCn1c2c(c(=N)c3c1CCC3)CCC2`, the inhibition is -14.8%.

For the molecule `CCn1c2c(c(=N)c3c1CCC3)CCC2`, the inhibition was -5.05%.

`CCCCCCn1c2c(c(=N)c3c1CCC3)CCC2`: the inhibition was 12.9%.

For `CCCn1c2c(c(=N)c3c1CCC3)CCCC2`, the inhibition is -0.71%.

As for `CCn1c2c(c(=N)c3c1CCC3)CCCC2`, the inhibition was -3.7%.

In the case of `CCCCCCCn1c2c(c(=N)c3c1CCC3)CCCC2`, the inhibition is 5.7%.

As for `CCOn1c(SCC)nc2ccccc2c1=O`, the inhibition was 5.58%.

As to `CC(C)c1ccc(NC(=O)CCCN2C(=S)NC(C)(C)CC2C)cc1` (stereo unspecified), the inhibition was 3.65%.

For the molecule `COC(=O)c1ccc(NC(=O)CN2CCN(c3ccccc3C)CC2)cc1`, the inhibition is -8.21%.

Turning to `O=C(Nc1ccccc1)c1cc(S(=O)(=O)NCc2ccncc2)ccc1Cl`, the inhibition was -1.47%.

On to `CCc1c(C(=O)NNC(=S)NCC2CCCO2)csc1C` (stereo unspecified), for which the inhibition is 8.11%.

Turning to `COc1ccc(OC)c(-c2csc(NC(=O)c3ccccc3F)n2)c1`, the inhibition was -4.14%.

Consider `Cc1cc(C)c2cc(C=O)c(Cl)nc2c1`, for which the inhibition is 3.78%.

Take `CCOC(=O)CN1CC23C=CC(O2)C(C(=O)NCc2ccc(C)cc2)C3C1=O` (stereo unspecified): the inhibition was 10.7%.

In the case of `CC(C)CCNC(=O)C12CN(Cc3ccccc3)CC1C(c1ccc([N+](=O)[O-])cc1)=NO2` (stereo unspecified), the inhibition was 16.1%.

For the molecule `CC(C(=O)NC1C=CS(=O)(=O)C1)N1C(=O)/C(=C/c2cccc(Cl)c2)SC1=S` (stereo unspecified), the inhibition is 27.8%.

For the molecule `COc1ccc(/C=C2\SC(=S)N(C(C)C(=O)NC3C=CS(=O)(=O)C3)C2=O)cc1` (stereo unspecified), the inhibition was -13.9%.

Take `CC(C(=O)NC1C=CS(=O)(=O)C1)N1C(=O)/C(=C\c2ccccc2)SC1=S` (stereo unspecified): the inhibition was -3.24%.

Regarding `CC(C(=O)N(C)C1CCS(=O)(=O)C1)N1C(=O)/C(=C/c2ccc(F)cc2)SC1=S` (stereo unspecified), the inhibition was 3.59%.

Turning to `Cc1nn(C)c(C(=O)N/N=C/c2cccc(Oc3ccccc3)c2)c1Br`, the inhibition is 8.95%.

In the case of `COc1ccc(CC(=O)N2CC3(C)CC2CC(C)(C)C3)cc1` (stereo unspecified), the inhibition is 1.16%.

For `COc1ccc(F)c(CN2CCCC(CNS(=O)(=O)c3cccc4cccnc34)C2)c1` (stereo unspecified), the inhibition was -5.85%.

As to `CCCCCCn1ccc(=N)cc1`, the inhibition was -2.46%.

Regarding `CCCCCCCCCCCCCCCCn1cc[n+](C)c1`, the inhibition was 22.9%.

Regarding `CCCC(=O)c1ccc(N2CCN(C(=O)OCC)CC2)c(F)c1`, the inhibition is 1.25%.

As for `O=C(N/N=C\c1ccc(O)c([N+](=O)[O-])c1)C1COc2ccccc2O1` (stereo unspecified), the inhibition was -12.2%.

Consider `O=C(N/N=C\c1ccc(-c2ccccc2[N+](=O)[O-])o1)C1COc2ccccc2O1` (stereo unspecified), for which the inhibition was 6.06%.

Consider `COc1cc(/C=N\NC(=O)C2COc3ccccc3O2)cc(OC)c1O` (stereo unspecified), for which the inhibition is -4.27%.

With `Cc1cc([N+](=O)[O-])cc(/C=N\NC(=O)C2COc3ccccc3O2)c1O` (stereo unspecified), the inhibition is -5.46%.

As for `CC(C)[C@H](NC(=O)OCc1ccccc1)C(=O)OCC(=O)NC1(C#N)CCCC1`, the inhibition is 10.7%.

As to `CC1CCC/C(=N\NC(=O)Nc2ccccc2)C1` (stereo unspecified), the inhibition is 2.46%.

The record behind these values is PubChem BioAssay AID1863 (Southern Research Specialized Biocontainment Screening …, 2009).
